The values that follow come from PubChem BioAssay (Tox21).

“And” between values parts separate entries of the source, which are not always exact repeats. Equal values may be shown once. More than one record can exist for a structure, and the calls need not agree. The source made the active and inactive calls. Unless noted, calls come from the whole dose curve; as a rule, active = well fitted curve in the direction sought with a large enough effect in the repeat runs; inconclusive = weak or mixed curves; inactive = no such curve, though single readings can be large; an effect the other way counts as inactive or inconclusive.

The nature of test [1]: qHTS assay to identify small molecule antagonists of the thyroid receptor (TR) signaling pathway - cell viability counter screen (AID 743064). Note: nearly all actives have a fitted effect of over 50% in size. The essentials:
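Counter screen for cytotoxicity: compound plus T3 (1 nM final) on GH3.TRE-Luc cells, 23.5 h at 37 °C, then fluorescence viability readout with CellTiter-Fluor.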

A short description of test [2]: qHTS assay to identify small molecule antagonists of the thyroid receptor (TR) signaling pathway (AID 743065). Note: nearly all actives have a fitted effect of over 55% in size. Note: potency is the fitted concentration of half-maximal effect. In short, it runs like this: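 GH3.TRE-Luc rat pituitary cells carrying two TR response elements driving luciferase were plated for 4 h, given compound plus 1 nM T3 (final), and incubated 23.5 h at 37 C. ONE-Glo luminescence measured reporter inhibition; CellTiter-Fluor fluorescence tracked cytotoxicity.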
Background: qHTS replaces the single test concentration by a dilution series.

Test [3] has as its system thyroid hormone receptor (rat, GH3 cells). In words: qHTS assay to identify small molecule agonists of the thyroid receptor (TR) signaling pathway (AID 743066; calls by dose curve).
Test [4] has as its target Estrogen receptor (Homo sapiens) (UniProt P03372). In words: qHTS assay to identify small molecule antagonists of the estrogen receptor alpha (ER-alpha) signaling pathway (AID 743069; active = well fitted curve in the direction sought with a large enough effect in the signal ratio in the repeat runs, not every such curve was filed as active; inconclusive = weak or mixed curves, or effect the other way; inactive = no such curve, though single readings can be large or run the other way; the % refers to the signal ratio; note: potency is the fitted concentration of half-maximal effect). The essentials: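 Estradiol-stimulated ER-alpha-UAS-bla HEK293 cells, 18 hr compound exposure at 37C. LiveBLAzer B/G substrate, 2 hr RT, fluorescence read.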
Test [5] can be described thus: qHTS assay to identify small molecule antagonists of the estrogen receptor alpha (ER-alpha) signaling pathway - cell viability counter screen (AID 743074; calls by dose curve;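 note: HEK293 cells carrying ER-alpha-UAS-bla reporter stimulated with 17beta-estradiol; nearly all actives have a fitted effect of over 45% in size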).
Test [6] deals with Estrogen receptor (Homo sapiens) (UniProt P03372). In words: qHTS assay to identify small molecule agonists of the estrogen receptor alpha (ER-alpha) signaling pathway (AID 743075; calls by dose curve;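 note: HEK293 GripTite cells with ER-alpha and UAS-driven beta-lactamase reporter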; note: potency is the fitted concentration of half-maximal effect).
Chain of Estrogen receptor (Homo sapiens) (P03372 whole entry, looked up): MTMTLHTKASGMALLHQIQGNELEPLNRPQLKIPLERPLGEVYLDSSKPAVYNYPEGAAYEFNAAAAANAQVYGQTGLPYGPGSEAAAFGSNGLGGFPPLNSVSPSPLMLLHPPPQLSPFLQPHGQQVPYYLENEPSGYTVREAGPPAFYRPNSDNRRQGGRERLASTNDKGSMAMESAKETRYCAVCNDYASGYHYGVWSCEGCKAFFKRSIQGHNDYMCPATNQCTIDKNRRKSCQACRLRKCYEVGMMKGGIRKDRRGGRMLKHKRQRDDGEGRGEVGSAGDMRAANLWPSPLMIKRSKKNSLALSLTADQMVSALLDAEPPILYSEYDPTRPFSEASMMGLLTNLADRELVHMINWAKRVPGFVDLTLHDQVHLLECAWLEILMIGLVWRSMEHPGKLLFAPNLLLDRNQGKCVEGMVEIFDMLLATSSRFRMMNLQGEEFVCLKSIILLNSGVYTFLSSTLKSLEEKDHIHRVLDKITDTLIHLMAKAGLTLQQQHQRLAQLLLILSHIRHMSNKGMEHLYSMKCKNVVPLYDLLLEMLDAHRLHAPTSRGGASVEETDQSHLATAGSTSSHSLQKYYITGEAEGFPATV
Test [7] shares this target. The test is described as follows: qHTS assay to identify small molecule agonists of the estrogen receptor alpha (ER-alpha) signaling pathway using the BG1 cell line (AID 743079). Note: nearly all actives have a fitted effect of over 20% in size. Note: potency is the fitted concentration of half-maximal effect. The note with it: BG1Luc4E2 cells, ERE-luciferase agonist, 22 h; activation: at 70.3 µM (top of the series) unless noted.
Test [8] in a line: qHTS assay to identify small molecule antagonists of the estrogen receptor alpha (ER-alpha) signaling pathway using the BG1 cell line - cell viability counter screen (AID 743081).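 Note: compound given together with 17beta-estradiol as the ER stimulus; nearly all actives have a fitted effect of over 45% in size.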 Note: potency is the fitted concentration of half-maximal effect.
Test [9] deals with Aromatase (Homo sapiens) (UniProt P11511). The test is described as follows: qHTS assay to identify aromatase inhibitors (AID 743083). Note: nearly all actives have a fitted effect of over 55% in size.
Chain of Aromatase (Homo sapiens) (P11511 whole entry, looked up): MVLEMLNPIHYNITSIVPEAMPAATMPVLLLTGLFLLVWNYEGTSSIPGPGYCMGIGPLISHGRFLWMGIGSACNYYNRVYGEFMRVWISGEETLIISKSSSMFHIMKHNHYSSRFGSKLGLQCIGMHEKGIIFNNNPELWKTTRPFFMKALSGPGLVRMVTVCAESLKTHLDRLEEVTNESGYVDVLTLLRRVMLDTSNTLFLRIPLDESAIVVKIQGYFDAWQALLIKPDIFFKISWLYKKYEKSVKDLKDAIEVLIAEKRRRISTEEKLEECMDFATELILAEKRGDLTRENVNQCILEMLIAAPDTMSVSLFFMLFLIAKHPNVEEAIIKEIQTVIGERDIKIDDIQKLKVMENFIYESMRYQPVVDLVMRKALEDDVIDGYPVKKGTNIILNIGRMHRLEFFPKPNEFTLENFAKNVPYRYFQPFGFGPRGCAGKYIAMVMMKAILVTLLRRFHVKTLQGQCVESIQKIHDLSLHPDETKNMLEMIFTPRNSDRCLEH
For test [10], the target named is Aryl hydrocarbon receptor (Homo sapiens) (UniProt P35869). In words: qHTS assay to identify small molecule that activate the aryl hydrocarbon receptor (AhR) signaling pathway (AID 743085).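 For activation: HG2L7.5c1 human HepG2 liver cells with stably integrated DRE-driven firefly reporter.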 Note: nearly all actives have a fitted effect of over 15% in size. Note: potency is the fitted concentration of half-maximal effect. The essentials: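 Measured in HG2L7.5c1 cells: CellTiter-Fluor signal (30 min incubation, 37C) for viability, then luciferase luminescence (30 min, room temperature). Compound contact time was 24 h at 37C, following a 5 h pre-incubation.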
Chain of Aryl hydrocarbon receptor (Homo sapiens) (P35869 whole entry, looked up): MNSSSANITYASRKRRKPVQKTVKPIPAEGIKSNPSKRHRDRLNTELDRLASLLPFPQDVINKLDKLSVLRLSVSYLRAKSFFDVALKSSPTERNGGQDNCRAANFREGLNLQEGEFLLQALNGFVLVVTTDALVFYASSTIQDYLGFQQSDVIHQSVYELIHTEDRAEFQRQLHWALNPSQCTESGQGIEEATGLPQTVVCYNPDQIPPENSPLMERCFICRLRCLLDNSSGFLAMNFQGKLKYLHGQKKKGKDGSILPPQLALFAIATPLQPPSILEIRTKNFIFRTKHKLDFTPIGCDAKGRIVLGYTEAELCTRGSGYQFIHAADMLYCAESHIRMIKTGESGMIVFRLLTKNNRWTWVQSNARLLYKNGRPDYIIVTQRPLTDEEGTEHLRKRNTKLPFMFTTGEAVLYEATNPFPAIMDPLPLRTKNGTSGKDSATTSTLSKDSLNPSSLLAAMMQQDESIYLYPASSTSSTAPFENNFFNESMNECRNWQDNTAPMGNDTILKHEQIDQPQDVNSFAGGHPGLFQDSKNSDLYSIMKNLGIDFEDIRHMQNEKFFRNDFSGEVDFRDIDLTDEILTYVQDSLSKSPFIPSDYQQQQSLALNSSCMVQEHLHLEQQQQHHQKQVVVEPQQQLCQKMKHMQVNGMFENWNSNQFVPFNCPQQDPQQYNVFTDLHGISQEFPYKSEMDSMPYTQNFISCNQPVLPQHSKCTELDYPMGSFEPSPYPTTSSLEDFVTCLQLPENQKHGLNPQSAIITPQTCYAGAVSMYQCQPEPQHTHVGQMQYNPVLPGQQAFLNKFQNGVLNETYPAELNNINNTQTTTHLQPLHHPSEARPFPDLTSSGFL

Test [11] concerns the target Peroxisome proliferator-activated receptor gamma (Homo sapiens) (UniProt P37231). In words: qHTS assay to identify small molecule agonists of the peroxisome proliferator-activated receptor gamma (PPARg) signaling pathway (AID 743094; active = well fitted activation curve with a large enough effect in the signal ratio in the repeat runs, not every such curve was filed as active; inconclusive = weak or mixed curves, or effect the other way; inactive = no such curve, though single readings can be large or run the other way; the % refers to the signal ratio). The essentials:
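Quantitative HTS agonist mode: stable HEK293H line with UAS-beta-lactamase reporter under PPARg control, 17 h compound exposure at 37C, fluorescence after 1 h FRET substrate loading at room temperature.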

Test [12] is described as follows: qHTS assay to identify small molecule antagonists of the peroxisome proliferator-activated receptor gamma (PPARg) signaling pathway - cell viability counter screen (AID 743194). Note: nearly all actives have a fitted effect of over 55% in size. The settings on record: Potency: co-treated with 50 nM rosiglitazone unless noted. The essentials:
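PPARg-UAS-bla HEK293H cells were plated, rested 5 h at 37 C, then treated with compounds plus rosiglitazone (50 nM final) for 17 h at 37 C; viability was then read by CellTiter-Glo luminescence after 30 min at room temperature.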

Test [13] in a line: qHTS assay for small molecule agonists of the antioxidant response element (ARE) signaling pathway - cell viability counter screen (AID 743203; calls by dose curve; note: nearly all actives have a fitted effect of over 55% in size). In short, it runs like this:
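Seeded at 2,000 cells/well, ARE-bla HepG2 cells were incubated 5 hrs before compound addition. After 16 hrs of treatment at 37C with 5% CO2, CellTiter-Glo reagent was added and luminescence read 30 min later.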

The nature of test [14]: qHTS assay for small molecule activators of the heat shock response signaling pathway - cell viability counter screen (AID 743209). Note: nearly all actives have a fitted effect of over 50% in size. In short, it runs like this: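 First, HSE-bla HeLa cells were seeded at 1500 cells/well and kept overnight at 37 C. Next, compounds were pinned in and incubated 5 h. After the FRET substrate step, CellTiter-Glo was added and luminescence read 30 min later.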

The nature of test [15]: qHTS assay to identify small molecule antagonists of the estrogen receptor alpha (ER-alpha) signaling pathway using the BG1 cell line (AID 743080; calls by dose curve;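 note: BG1 cells stimulated with 17beta-estradiol alongside compound; nearly all actives have a fitted effect of over 25% in size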). In short, it runs like this: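 Luminescence from a 4×ERE-luciferase reporter in BG1-Luc-4E2 cells served as read-out. Cells, pre-cultured 5 days in stripped-serum phenol-red-free medium, were exposed to compound with 17beta-estradiol co-stimulation for 21.5 h at 37 C.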

Test [16] is described as follows: qHTS assay to identify aromatase inhibitors - cell viability counter screen (AID 743084).
Test [17] in a line: qHTS assay to identify small molecule that activate the aryl hydrocarbon receptor (AhR) signaling pathway - cell viability counter screen (AID 743086).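 Note: HepG2 liver cells carrying the AhR DRE luciferase reporter; nearly all actives have a fitted effect of over 45% in size.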 In short, it runs like this: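 HepG2-AhR-luc (HG2L7.5c1) cells, 4000/well, were preincubated 5 h at 37C, exposed to compound in qHTS format for 24 hr at 37C, then given CellTiter-Fluor for 30 min; viability was read as fluorescence in the reporter wells.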

The target of test [18] is Peroxisome proliferator-activated receptor gamma (Homo sapiens) (UniProt P37231). The test is described as follows: qHTS assay to identify small molecule antagonists of the peroxisome proliferator-activated receptor gamma (PPARg) signaling pathway (AID 743191; calls by dose curve; note: nearly all actives have a fitted effect of over 30% in size; note: potency is the fitted concentration of half-maximal effect). The essentials:
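GeneBLAzer PPARg UAS-bla HEK293H cells carrying a UAS-driven beta-lactamase reporter were plated at 3000 cells/well, preincubated 5 h at 37C, then given compound for 17 h at 37C; LiveBLAzer B/G FRET substrate was read after 1 h at room temperature.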

Test [19] in a line: qHTS assay for small molecule activators of the heat shock response signaling pathway (AID 743210; active = well fitted activation curve with a large enough effect in the signal ratio in the repeat runs, with a control signal flat, not every such curve was filed as active; inconclusive = weak or mixed curves; the % refers to the signal ratio;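 note: HeLa cells with beta-lactamase reporter driven by heat shock elements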). The essentials:
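Reporter gene assay: HeLa cells stably bearing an HSE-bla construct, compound treatment 5 h at 37 C, LiveBLAzer substrate 2.5 h at RT, fluorescence intensity.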

The nature of test [20]: qHTS assay for small molecule agonists of the antioxidant response element (ARE) signaling pathway (AID 743202; active = well fitted activation curve with a large enough effect in the signal ratio in the repeat runs, not every such curve was filed as active; inconclusive = weak or mixed curves, or effect the other way; inactive = no such curve, though single readings can be large or run the other way; the % refers to the signal ratio). In short, it runs like this: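 Compounds delivered in DMSO to ARE-bla HepG2 cells (2,000 cells/well, pre-incubated 5 h) and left 16 h at 37 C. LiveBLAzer B/G FRET substrate then added for 2 h at RT before fluorescence reading.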

Chain of Peroxisome proliferator-activated receptor gamma (Homo sapiens) (P37231 whole entry, looked up): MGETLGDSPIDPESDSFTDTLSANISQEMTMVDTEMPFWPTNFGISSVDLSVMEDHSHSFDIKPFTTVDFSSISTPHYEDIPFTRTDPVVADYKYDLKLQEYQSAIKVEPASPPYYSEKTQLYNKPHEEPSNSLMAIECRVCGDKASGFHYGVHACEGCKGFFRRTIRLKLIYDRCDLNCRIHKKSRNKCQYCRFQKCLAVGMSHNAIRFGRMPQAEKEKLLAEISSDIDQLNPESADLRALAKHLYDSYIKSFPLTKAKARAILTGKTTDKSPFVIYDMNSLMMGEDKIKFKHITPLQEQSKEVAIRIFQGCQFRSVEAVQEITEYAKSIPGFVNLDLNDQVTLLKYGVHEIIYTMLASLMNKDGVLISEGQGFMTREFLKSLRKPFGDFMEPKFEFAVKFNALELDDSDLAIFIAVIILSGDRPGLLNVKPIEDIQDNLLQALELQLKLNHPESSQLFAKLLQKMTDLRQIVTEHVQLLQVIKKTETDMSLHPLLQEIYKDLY

Regarding `Cc1cccc(N=Nc2ccc(N(C)C)cc2)c1`, the Potency result in test [1], in [2], in test [3], in [4], in test [5] and in test [6] was “inactive” throughout. The Potency entry in test [9], in [11], in [12], in test [13] and in [14] was “inactive” in each case. The Potency in [7] is 139 nM (active) and 864 nM (active); in test [8], 31.2 µM (active) and 27.3 µM (active); in test [10], 13.9 µM (active) and 9.69 µM (active).

For `OC(c1ccc(Cl)cc1)(c1cncnc1)c1ccccc1Cl` (centres undefined), the Potency result in test [1], in test [3], in test [5], in [15], in test [8] and in [16] was “inactive” each time. The Potency result in test [10], in test [17], in test [12], in [13], in [14] and in test [19] was “inactive” throughout. The Potency in test [2] is 61.1 µM (active); in test [4], 54.9 µM [inconclusive] (active); in test [6], 17.7 µM [activator] (active) and 61.6 µM [inconclusive] (active); in [7], 9.69 µM (active); in [18] it was 54.9 µM (active).

As to `O=NN1CCOCC1`, the Potency entry in test [1], in test [2], in [3], in [4], in test [5] and in test [6] was “inactive” throughout. Besides, the Potency result in test [7], in test [15], in test [8], in [9], in test [16] and in test [10] was “inactive” throughout. Moreover, the Potency entry in test [17], in [11], in [18], in test [12], in test [20] and in test [13] was “inactive” throughout. Besides, the Potency result in test [14] and in test [19] was “inactive” in each case.

`CC1=C(C(=O)Nc2ccccc2)SCCO1`: the Potency entry in [1], in test [2], in test [3], in test [4], in test [5] and in test [6] was “inactive” throughout. Also, the Potency result in test [8], in test [9], in test [16], in [17], in test [11] and in test [18] was “inactive” in each case. For the same compound, the Potency result in [12], in test [20], in test [13], in test [14] and in [19] was “inactive” throughout. The Potency is 31.1 µM (active) and 27.3 µM (active) in test [7]; 27.8 µM (active) and 24.3 µM (active) in test [10].

In the case of `COc1ccc(C=O)cc1OC`, the Potency entry in test [1], in test [2], in test [3], in test [4], in [5] and in test [6] was “inactive” throughout. In addition, the Potency result in test [15], in [8], in test [9], in test [16], in [10] and in [17] was “inactive” each time. The Potency entry in [11], in test [18], in test [12], in test [20], in test [13] and in test [14] was “inactive” throughout. Also, the Potency result in test [19] was “inactive”. Further, the Potency entry in test [7] is “inactive and 6.86 µM (active)”.

Turning to `CCOS(=O)(=O)OCC`, the Potency result in test [1], in test [2], in test [3], in [4], in test [5] and in [6] was “inactive” in each case. The Potency entry in test [7], in test [15], in [8], in test [9], in [16] and in test [10] was “inactive” throughout. For the same compound, the Potency entry in [17], in test [11], in test [18], in test [12], in test [20] and in test [13] was “inactive” throughout. Also, the Potency result in [14] was “inactive”.

For the compound `Clc1ccc(C(Cl)(Cl)Cl)cc1`, the Potency entry in test [1], in test [2], in test [3], in test [4], in test [5] and in test [6] was “inactive” each time. Further, the Potency result in test [15], in test [8], in test [9], in test [16], in test [10] and in test [17] was “inactive” in each case. In addition, the Potency entry in test [11], in test [18], in test [12], in test [20], in test [13] and in test [14] was “inactive” each time. Moreover, the Potency entry in [19] was “inactive”. Moreover, in [7], the Potency entry was “inactive and 30.6 µM (active)”.
